Screening results from PubChem BioAssay.
GPR151 ag = activators of human GPR151, primary screen, cell-based, PathHunter beta-arrestin, luminescence. G-protein coupled receptor 151 (Homo sapiens), Q8TDV0. activation, % at 11.2 µM. AID 1508602, 2020. PathHunter beta-arrestin GPR151 cells. 650,000 tested, 1% active; in the data active = activation above about 4.9%;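 also: 0% = median of compound wells and 100% = cells with positive control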
Target sequence (Q8TDV0 whole entry, looked up): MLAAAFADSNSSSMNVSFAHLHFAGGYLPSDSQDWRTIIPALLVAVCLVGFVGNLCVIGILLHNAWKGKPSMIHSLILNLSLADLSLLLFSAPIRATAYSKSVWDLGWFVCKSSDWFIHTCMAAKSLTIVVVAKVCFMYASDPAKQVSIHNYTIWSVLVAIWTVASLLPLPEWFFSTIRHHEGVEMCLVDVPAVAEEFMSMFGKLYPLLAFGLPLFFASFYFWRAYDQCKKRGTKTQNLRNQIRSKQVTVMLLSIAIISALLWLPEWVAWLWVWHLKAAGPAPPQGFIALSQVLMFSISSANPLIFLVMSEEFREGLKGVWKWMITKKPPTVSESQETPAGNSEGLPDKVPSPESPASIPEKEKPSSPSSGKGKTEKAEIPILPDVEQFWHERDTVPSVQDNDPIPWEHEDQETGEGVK
FBW7 activator = FBW7 E3 ligase activators, primary screen, biochemical, AlphaScreen, human | AlphaScreen FBW7–phospho-cyclin E peptide binding, activator screen | 650,000 tested, 0.13% active | F-box/WD repeat-containing protein 7 (Homo sapiens), Q969H0 | normalized activity (activation), % at 26.1 µM; in the data active = normalized activity above about 1.9%;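 also: purified mutant Fbw7 with reduced substrate affinity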
TEAD-YAP block = TEAD-YAP interaction inhibition, primary screen, TEAD-YAP interaction inhibitor project, luminescence, HEK-TIYL cells; inhibition, % at 9.12 µM; AID 1259422, 2018; TEAD-Gal4/YAP UAS-luciferase luminescence; 640,000 tested, 1.4% active; in the data active = inhibition above about 32%;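 also: 0% = median of test compound wells and 100% = reference inhibitor wells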
MITF inh = MITF inhibitors, primary screen, biochemical, AlphaScreen, human | Microphthalmia-associated transcription factor (Homo sapiens), O75030 | AlphaScreen MITF homodimerization, bead proximity signal | inhibition, % at 2.6 µM | 650,000 tested, 0.91% active; in the data active = inhibition above about 50%;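 also: 0% = vehicle wells with protein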
MITF confirm = MITF inhibitors, retest of hits, confirmation, biochemical, AlphaScreen, triplicate; shares compounds with MITF inh; inhibition, % at 2.6 µM; AlphaScreen MITF homodimerization, biotin/His-MITF beads; 4,700 tested, 16% active;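 active = inhibition above a cutoff derived from the DMSO control wells, cut at about 28% in these data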;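 also: 0% = MITF dimer wells with DMSO only; inhibitors lower the bead chemiluminescence by keeping MITF from dimerizing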
AS interf DR = AlphaScreen optical interference compounds, dose response, counter-screen, biochemical, HTS; IC50, µM; AlphaScreen optical interference counterscreen, cell-free; shares compounds with MITF inh; 480 tested, 6% active; call rule not given here
AlphaScreen intf2 = AlphaScreen optical interference compounds, counter-screen for MITF inhibitor project, biochemical, triplicate. shares compounds with MITF inh. LysRS AlphaScreen counterscreen, signal interference. inhibition, % at 2.6 µM. 4,700 tested, 7.6% active;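 active = inhibition above a cutoff derived from the DMSO control wells, cut at about 30% in these data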
Numbers without * were called inactive; . = no result given. Rows were chosen to be rich in hits. Some 3.4% of all compounds tested hit in one or more screens of this group.

SMILES | GPR151 ag | FBW7 activator | TEAD-YAP block | MITF inh | MITF confirm | AlphaScreen intf2 | others
CC(C)(NC(=O)c1ccccc1[N+](=O)[O-])c1ccncc1 | 3 | 0 | 3 | 10 | . | .
Cc1cc(NCCOc2ccccc2)nc(Nc2ccccc2)n1 | 1 | 0 | 9 | 0 | . | .
Cc1noc(C)c1S(=O)(=O)Nc1ccc(C(=O)NCCc2ccc(Cl)cc2)cc1 | 0 | 0 | 8 | 5 | . | .
C=CCn1c(SCC(=O)Nc2sccc2C(N)=O)nnc1-c1ccccc1 | -1 | 0 | 26 | 5 | . | .
COc1ccc(/C=C(/C#N)c2nc3c(s2)CC(C)CC3)cc1 (stereo not given) | 1 | 0 | -12 | 7 | . | .
Cc1ccc(C)c(NS(=O)(=O)c2c(C)ccc3nsnc23)c1 | 1 | 0 | -5 | -9 | . | .
Cc1cccc(CNCc2cc(NC(=O)c3ccccn3)cc(C(=O)N(C)C)c2)c1 | 4 | 0 | 8 | 69* | -7 | -1
COC(=O)c1cc(NC(C)=O)c(Cl)c(NC(C)=O)c1 | -1 | 0 | 4 | 26 | . | .
O=C1CSC(=O)N1CC(O)COc1cccc2ccccc12 (stereo not given) | 1 | 0 | 0 | 89* | 12 | 3
COCCNC(=O)c1cnc2scc(C)n2c1=O | 1 | 0 | 6 | 76* | 7 | 7
COc1ccc(OCC(O)CN2CCN(CCc3ccccn3)CC2)c(C(C)(C)C)c1 (stereo not given) | 1 | 0 | -2 | 81* | -13 | -4
O=C(NNC(=S)NCC1CCCO1)c1ccccn1 (stereo not given) | 1 | -2 | 23 | 118* | 116* | 100*
COc1cccc(NC(=O)CN(C)S(=O)(=O)c2ccc(F)cc2)c1 | 0 | 0 | 3 | -10 | . | .
Cc1ccccc1CSc1nc2ccccc2c(=O)n1CCCC(=O)NCC1CCCO1 (stereo not given) | -2 | 1 | 6 | 1 | . | .
COc1cc(CN2CCC(C(=O)NC3CCCC3)CC2)ccc1O | 0 | 0 | 5 | 60* | -16 | 2
COc1ccc(OC)c(CN2CCN(Cc3ccc(OC)c(Br)c3)CC2)c1 | -1 | 0 | 5 | 66* | 11 | 18
COc1cccc(CN2CCN(C(=O)c3ccncc3)CC2)c1OC | -1 | 1 | 7 | 83* | 11 | 19
O=C1N[C@H](Cc2ccc(O)cc2)C(=O)N2CCN(C(=O)NCc3ccccc3)C[C@H]12 | -1 | 0 | -10 | 75* | 72* | -11 | AS interf DR=>6.5
COC(=O)c1ccc2c(c1)N=C(C)c1cc(C)ccc1S2 | -1 | 0 | -8 | 6 | . | .
O=C1NCCN(CC(c2ccccc2)c2ccccc2)C1CC(=O)N1CCOCC1 (stereo not given) | 1 | 0 | 2 | 16 | . | .
COc1cc(/C=N\NC(=O)CN2CCN(C)CC2)cc(OC)c1 | 1 | 0 | 7 | 56* | 0 | -3
COc1cc(Nc2nc(NCc3nc4ccccc4[nH]3)c3[nH]cnc3n2)cc(OC)c1OC | 0 | 0 | -1 | 17 | . | .
CN(c1ccc(C(F)(F)F)cn1)C1CCCCC1 | 1 | 0 | -5 | 60* | 0 | 10
O=[N+]([O-])c1ccccc1CN1CCN(Cc2ccco2)CC1 | 0 | 0 | -7 | 54* | 7 | 15
COc1ccc(CCN2C(=O)c3ccc(Oc4ccc(NC(=O)CCSc5ccc(Cl)cc5)cc4)cc3C2=O)cc1OC | 1 | 0 | 12 | 9 | . | .
CCN1CCN(CCCOc2cccc(Oc3ccccc3)c2)CC1 | -1 | -1 | -6 | 69* | 7 | 16
COc1ccc(-c2cn3nc(C)c(C)nc3n2)cc1OC | 1 | 0 | -54 | 2 | . | .
O=C(O)Cc1cc(=O)n(-c2ccccn2)[nH]1 | -1 | -1 | -4 | 117* | 118* | 100*
